Common to all, as to details: mRNA level, 48 h; actives raise or lower the signal
Read-out in assay [1]: Cytochrome P450 (CYP24A1), CYP24A1 (gene 1591)
Nature of the assay: LTEA_HepaRG_CYP24A1: Life Technologies and Expression Analysis (LTEA) Assay for Cytochrome P450 (CYP24A1) using HepaRG (AID 2283478). Summed up: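 HepaRG, 48 h chemical exposure, 8-pt half-log CRC from 100 uM, 0.5% DMSO vehicle, duplicates. Endpoint: CYP24A1 mRNA by Fluidigm TaqMan qRT-PCR, normalized ACTB/GAPDH/POLR2A; gain/loss fit vs DMSO.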

Read-out in assay [2]: Cytochrome P450 (CYP1A2), CYP1A2 (gene 1544)
Put plainly: LTEA_HepaRG_CYP1A2: Life Technologies and Expression Analysis (LTEA) Assay for Cytochrome P450 (CYP1A2) using HepaRG (AID 2283479). Summed up: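 CYP1A2 transcript induction or loss, quantified by Fluidigm qRT-PCR against three housekeeping genes, was fitted bidirectionally against 0.5% DMSO controls. Human HepaRG cells received eight half-log concentrations from 100 uM over 48 h.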

Read-out in assay [3]: cysteine-aspartic acid protease (CASP8), CASP8 (gene 841)
Nature of the assay: LTEA_HepaRG_CASP8: Life Technologies and Expression Analysis (LTEA) Assay for cysteine-aspartic acid protease (CASP8) using HepaRG (AID 2283480). Summed up: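 HepaRG, 48 h exposure, duplicate wells; 8 conc, half-log from 100 uM, 0.5% DMSO. Serum-free induction medium. CASP8 mRNA by TaqMan qRT-PCR, norm. ACTB/GAPDH/POLR2A; gain/loss fitted vs DMSO.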

Read-out in assay [4]: Cytochrome P450 (CYP2B6), CYP2B6 (gene 1555)
Put plainly: LTEA_HepaRG_CYP2B6: Life Technologies and Expression Analysis (LTEA) Assay for Cytochrome P450 (CYP2B6) using HepaRG (AID 2283481). Summed up:
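HepaRG cells plated 48 h, switched to serum-free induction medium, then dosed 48 h (8 points, half-log from 100 uM, 0.5% DMSO). RNA isolated; CYP2B6 expression measured by qRT-PCR; gain or loss fitted relative to DMSO.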

Read-out in assay [5]: Cytochrome P450 2C19 (Homo sapiens) (UniProt P33261)
Nature of the assay: LTEA_HepaRG_CYP2C19: Life Technologies and Expression Analysis (LTEA) Assay for CYP2C19 using HepaRG (AID 2283482). Summed up: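 Transcript levels of CYP2C19 were quantified by qRT-PCR after HepaRG cells were treated for 48 hours with test chemicals up to 100 uM (eight half-log concentrations, 0.5% DMSO vehicle). Gain or loss of signal was fitted relative to DMSO.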

Read-out in assay [6]: CYP2C8 (gene 1558)
Nature of the assay: LTEA_HepaRG_CYP2C8: Life Technologies and Expression Analysis (LTEA) Assay for CYP2C8 using HepaRG (AID 2283483). Summed up: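 CYP2C8 mRNA induction or loss, by qRT-PCR normalized to ACTB/GAPDH/POLR2A, is read in HepaRG cells after 48 h treatment. Concentrations run from 100 uM down in half-log dilutions, with 0.5% DMSO as vehicle and baseline.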

Read-out in assay [7]: CYP2C9 (gene 1559)
Put plainly: LTEA_HepaRG_CYP2C9: Life Technologies and Expression Analysis (LTEA) Assay for CYP2C9 using HepaRG (AID 2283484). Summed up: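 Cells plated 48 h, switched to serum-free induction medium, then treated in duplicate for 48 h at eight concentrations (max 100 uM, 0.5% DMSO). RNA then analysed by qRT-PCR for CYP2C9; curves fitted in both directions relative to DMSO.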

Read-out in assay [8]: CYP2E1 (gene 1571)
Put plainly: LTEA_HepaRG_CYP2E1: Life Technologies and Expression Analysis (LTEA) Assay for CYP2E1 using HepaRG (AID 2283485). Summed up:
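HepaRG cells, plated 48 h, then exposed 48 h in serum-free induction medium to eight half-log concentrations from 100 uM in 0.5% DMSO, duplicate. CYP2E1 mRNA by qRT-PCR, normalized to ACTB/GAPDH/POLR2A; bidirectional fit versus DMSO.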

Read-out in assay [9]: CYP4A11 (gene 1579)
Put plainly: LTEA_HepaRG_CYP4A11: Life Technologies and Expression Analysis (LTEA) Assay for CYP4A11 using HepaRG (AID 2283486). Summed up:
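HepaRG, 48 h chem exposure, 8 conc (100 uM top, half-log), 0.5% DMSO vehicle; qRT-PCR readout, housekeeping-gene normalized; bidirectional curve fit vs DMSO baseline.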

Read-out in assay [10]: DNA damage-inducible transcript 3 (DDIT3), DDIT3 (gene 1649)
Put plainly: LTEA_HepaRG_DDIT3: Life Technologies and Expression Analysis (LTEA) Assay for DNA damage-inducible transcript 3 (DDIT3) using HepaRG (AID 2283488). Summed up: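 HepaRG cells, 48 h after plating, exposed 48 h in serum-free induction medium to 8 half-log concentrations up to 100 uM in 0.5% DMSO, in duplicate. DDIT3 mRNA measured by TaqMan qRT-PCR, normalized to ACTB, GAPDH and POLR2A. Fitted bidirectionally against DMSO.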

Read-out in assay [11]: Pro-epidermal growth factor (Homo sapiens) (UniProt P01133)
Nature of the assay: LTEA_HepaRG_EGF: Life Technologies and Expression Analysis (LTEA) Assay for Epidermal growth factor (EGF) using HepaRG (AID 2283489). Summed up:
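HepaRG, 48 h dosing, 100 uM top, half-log x8, 0.5% DMSO. Readout: TaqMan qRT-PCR (Fluidigm array), housekeeping-normalized. Gain or loss of signal fit vs DMSO.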

Read-out in assay [12]: Early growth response protein 1 (EGR1) transcription factor, EGR1 (gene 1958)
Put plainly: LTEA_HepaRG_EGR1: Life Technologies and Expression Analysis (LTEA) Assay for Early growth response protein 1 (EGR1) transcription factor using HepaRG (AID 2283490). Summed up:
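Read-out is EGR1 mRNA level by qRT-PCR, normalized to three housekeeping genes and analysed for gain or loss of signal against 0.5% DMSO. Source cells: human HepaRG, treated 48 h at up to 100 uM in half-log dilutions.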

Read-out in assay [13]: Ezrin (EZR), EZR (gene 7430)
Put plainly: LTEA_HepaRG_EZR: Life Technologies and Expression Analysis (LTEA) Assay for Ezrin (EZR) using HepaRG (AID 2283491). Summed up: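 Gain or loss of EZR mRNA is scored relative to 0.5% DMSO in human HepaRG cultures treated 48 h with test chemicals in duplicate, eight half-log concentrations from 100 uM.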

Read-out in assay [14]: Cytochrome P450 3A7 (Homo sapiens) (UniProt P24462)
Put plainly: LTEA_HepaRG_CYP3A7: Life Technologies and Expression Analysis (LTEA) Assay for CYP3A7 using HepaRG (AID 2283492). Summed up: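 Human HepaRG liver cells, 48 h post-plating, switched to serum-free induction medium and exposed in duplicate for 48 h. Dosing: 100 uM top, half-log dilutions, 8 points, 0.5% DMSO vehicle. Read-out: CYP3A7 mRNA, gain or loss fitted against DMSO baseline.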

Read-out in assay [15]: CYP3A5 (gene 1577)
Nature of the assay: LTEA_HepaRG_CYP3A5: Life Technologies and Expression Analysis (LTEA) Assay for CYP3A5 using HepaRG (AID 2283493). Summed up:
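HepaRG cells, plated 48 h then in serum-free induction medium, dosed in duplicate for 48 h with eight half-log concentrations up to 100 uM in 0.5% DMSO. Gene mRNA by Fluidigm TaqMan qRT-PCR, normalized to ACTB, GAPDH, POLR2A.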

Read-out in assay [16]: Fatty Acid-Binding Protein 1 (FABP1), FABP1 (gene 2168)
Nature of the assay: LTEA_HepaRG_FABP1: Life Technologies and Expression Analysis (LTEA) Assay for Fatty Acid-Binding Protein 1 (FABP1) using HepaRG (AID 2283494). Summed up:
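HepaRG, 48 h post-plating switched to serum-free induction medium, then dosed 48 h (duplicate, 8 pts, ≤100 uM, 0.5% DMSO). RNA → Fluidigm TaqMan qRT-PCR, FABP1 normed to ACTB/GAPDH/POLR2A. Bidirectional curve fit vs DMSO.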

Read-out in assay [17]: Cytochrome P450 4A22 (Homo sapiens) (UniProt Q5TCH4)
Nature of the assay: LTEA_HepaRG_CYP4A22: Life Technologies and Expression Analysis (LTEA) Assay for Cytochrome P450 4A22 (CYP4A22) using HepaRG (AID 2283495). Summed up:
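Readout is CYP4A22 transcript induction or loss, quantified by qRT-PCR and normalized to ACTB, GAPDH and POLR2A. Human HepaRG cells receive test chemicals for 48 h at eight half-log concentrations from 100 uM in 0.5% DMSO.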

Read-out in assay [18]: Cytochrome P450 7A1 (Homo sapiens) (UniProt P22680)
Nature of the assay: LTEA_HepaRG_CYP7A1: Life Technologies and Expression Analysis (LTEA) Assay for Cytochrome P450 7A1 (CYP7A1) using HepaRG (AID 2283496). Summed up:
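HepaRG cells plated 48 h, then switched to serum-free induction medium and exposed in duplicate for 48 h to 8-point half-log series from 100 uM in 0.5% DMSO. CYP7A1 mRNA by qRT-PCR (TaqMan), normalized to ACTB/GAPDH/POLR2A; bidirectional fit versus DMSO.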

Read-out in assay [19]: Glutathione S-Transferase (GSTA2), GSTA2 (gene 2939)
Put plainly: LTEA_HepaRG_GSTA2: Life Technologies and Expression Analysis (LTEA) Assay for Glutathione S-Transferase (GSTA2) using HepaRG (AID 2283497). Summed up:
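HepaRG, 48 h dosing, 8-pt half-log CRC from 100 uM, 0.5% DMSO vehicle, n=2; RNA → Fluidigm TaqMan qRT-PCR; GSTA2 vs ACTB/GAPDH/POLR2A; gain/loss fit vs DMSO.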

Read-out in assay [20]: Cytochrome P450 3A4 (Homo sapiens) (UniProt P08684)
Nature of the assay: LTEA_HepaRG_CYP3A4: Life Technologies and Expression Analysis (LTEA) Assay for CYP3A4 using HepaRG (AID 2283487). Summed up:
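In a human hepatic line (HepaRG), duplicate wells were treated 48 h with up to 100 uM chemical in half-log dilutions. Endpoint: CYP3A4 mRNA induction or loss relative to 0.5% DMSO vehicle, by qRT-PCR.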

Calls of active or inactive are those of the source. How the source made its calls: active means hit-call score of the fitted dose curve at least 0.9, where 1 is the maximum; inactive means score below 0.9.

Chain of Cytochrome P450 3A7 (Homo sapiens) (P24462 whole entry, looked up): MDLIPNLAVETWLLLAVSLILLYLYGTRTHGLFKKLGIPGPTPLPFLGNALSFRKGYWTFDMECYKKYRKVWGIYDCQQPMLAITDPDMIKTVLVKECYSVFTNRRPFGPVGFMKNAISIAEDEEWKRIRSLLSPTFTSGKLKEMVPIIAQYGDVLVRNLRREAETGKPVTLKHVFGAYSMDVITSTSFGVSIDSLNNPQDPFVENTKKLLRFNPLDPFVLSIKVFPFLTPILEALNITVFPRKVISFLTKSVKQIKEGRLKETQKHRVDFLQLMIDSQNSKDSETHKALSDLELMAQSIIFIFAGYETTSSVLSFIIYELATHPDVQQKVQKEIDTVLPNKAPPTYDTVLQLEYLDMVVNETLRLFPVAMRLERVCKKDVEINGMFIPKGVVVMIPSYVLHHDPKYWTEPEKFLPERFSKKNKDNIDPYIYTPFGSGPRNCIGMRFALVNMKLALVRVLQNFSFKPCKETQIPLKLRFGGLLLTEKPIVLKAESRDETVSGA
Chain of Cytochrome P450 2C19 (Homo sapiens) (P33261 whole entry, looked up): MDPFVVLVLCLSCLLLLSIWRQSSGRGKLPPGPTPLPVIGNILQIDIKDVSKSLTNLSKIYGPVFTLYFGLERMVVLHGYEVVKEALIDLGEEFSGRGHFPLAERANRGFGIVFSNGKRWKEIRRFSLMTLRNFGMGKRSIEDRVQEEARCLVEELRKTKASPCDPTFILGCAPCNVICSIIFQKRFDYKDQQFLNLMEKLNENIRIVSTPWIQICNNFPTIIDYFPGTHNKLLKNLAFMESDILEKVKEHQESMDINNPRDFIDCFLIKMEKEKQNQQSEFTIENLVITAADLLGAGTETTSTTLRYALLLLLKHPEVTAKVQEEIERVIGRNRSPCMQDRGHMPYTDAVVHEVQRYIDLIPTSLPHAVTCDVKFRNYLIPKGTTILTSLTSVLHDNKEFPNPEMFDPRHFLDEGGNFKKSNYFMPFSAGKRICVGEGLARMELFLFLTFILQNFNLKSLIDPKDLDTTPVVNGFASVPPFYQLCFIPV
Chain of Cytochrome P450 3A4 (Homo sapiens) (P08684 whole entry, looked up): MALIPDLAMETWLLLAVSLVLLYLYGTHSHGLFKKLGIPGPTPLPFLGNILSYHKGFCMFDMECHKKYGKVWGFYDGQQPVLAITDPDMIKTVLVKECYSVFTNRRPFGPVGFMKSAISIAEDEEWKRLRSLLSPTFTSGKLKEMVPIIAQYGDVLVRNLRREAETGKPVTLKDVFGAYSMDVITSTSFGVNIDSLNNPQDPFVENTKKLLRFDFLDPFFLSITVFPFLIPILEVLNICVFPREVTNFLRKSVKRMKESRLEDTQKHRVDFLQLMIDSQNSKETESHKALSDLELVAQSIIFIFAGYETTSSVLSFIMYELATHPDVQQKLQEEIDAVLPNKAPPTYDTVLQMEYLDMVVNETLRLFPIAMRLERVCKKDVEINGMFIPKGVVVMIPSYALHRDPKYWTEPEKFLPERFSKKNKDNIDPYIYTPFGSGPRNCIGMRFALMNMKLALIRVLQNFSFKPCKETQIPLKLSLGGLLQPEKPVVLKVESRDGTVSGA

By AC50 is commonly meant the midpoint of the concentration-response curve, whichever way the signal moves. Turning to `CCCCCCCCCCCCCCCCOS(=O)(=O)O`, the call in assay [1], in [2], in assay [3], in assay [4], in assay [6] and in assay [7] was inactive. The compound was classed as inactive in [9], in [10], in [11], in assay [12], in assay [13] and in assay [14]. Moreover, the call in [15], in [16] and in assay [17] was inactive. The AC50 in [5] is 43.1 µM (active); in [8], 38.5 µM (active); in [18], 45.2 µM (active); in assay [19], 43.5 µM (active).

In the case of `CCCCN1C(=O)[C@@H]([C@H](O)C2CCCCC2)NC(=O)C12CCN(Cc1ccc(Oc3ccc(C(=O)O)cc3)cc1)CC2`, the half-maximal activity concentration (AC50) is 9.92 µM (active) in assay [1]; 2.06 µM (active) in assay [2]; 3.02 µM (active) in assay [3]; 1.94 µM (active) in [4]; 2.02 µM (active) in assay [5]; 3.24 µM (active) in assay [6]. For the same compound, the AC50 was 1.7 µM (active) in assay [7]; 3.86 µM (active) in [8]; 2.41 µM (active) in [9]; 1.82 µM (active) in [20]; 9.39 µM (active) in [11]; 2.38 µM (active) in [14]. Also, the AC50 was 1.9 µM (active) in assay [15]; 2.84 µM (active) in [16]; 3.35 µM (active) in assay [17]; 2.15 µM (active) in assay [18]; 2.39 µM (active) in assay [19]. Also, the result in assay [12] and in [13] was inactive.

With `OC[C@H]1O[C@@](CO)(O[C@H]2O[C@H](CO)[C@@H](O)[C@H](O)[C@H]2O)[C@@H](O)[C@@H]1O`, the outcome in assay [1], in assay [2], in assay [3], in [4], in assay [5] and in assay [6] was inactive. Besides, the compound was classed as inactive in [7], in assay [8], in assay [9], in assay [10], in assay [11] and in assay [12]. In addition, the result in assay [13], in [14], in assay [15], in assay [16], in assay [18] and in assay [19] was inactive.
